Test [1] is described as follows: qHTS assay to identify aromatase inhibitors - cell viability counter screen (AID 743084).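 Further: cells stimulated with testosterone during compound exposure; nearly all actives have a fitted effect of over 55% in size.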 Further: potency means the concentration at half of the fitted maximal effect.
Test [2] deals with Aryl hydrocarbon receptor (Homo sapiens) (UniProt P35869). The test is described as follows: qHTS assay to identify small molecule that activate the aryl hydrocarbon receptor (AhR) signaling pathway (AID 743085). Further: nearly all actives have a fitted effect of over 15% in size. Further: potency means the concentration at half of the fitted maximal effect.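 On activation: HG2L7.5c1 human HepG2 liver cells with stably integrated DRE-driven firefly reporter; series mostly up to about 70 µM.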 The method in brief: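 Luminescence read-out: ONE-Glo reagent, 30 min at room temperature, in HG2L7.5c1 HepG2 reporter cells treated 24 h at 37C. Viability was measured beforehand by CellTiter-Fluor fluorescence after 30 min at 37C.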
(In general: Quantitative high-throughput screening tests each substance at several concentrations.)

Test [3] in a line: qHTS assay to identify small molecule that activate the aryl hydrocarbon receptor (AhR) signaling pathway - cell viability counter screen (AID 743086). Further: nearly all actives have a fitted effect of over 45% in size. Further: potency means the concentration at half of the fitted maximal effect. The method in brief:
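HepG2-AhR-luc (HG2L7.5c1) cells, 4000/well, treated 24 h at 37 C with compound; viability measured as CellTiter-Fluor fluorescence after 30 min in the same wells as the luciferase read.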

The nature of test [4]: qHTS assay to identify small molecule antagonists of the peroxisome proliferator-activated receptor gamma (PPARg) signaling pathway - cell viability counter screen (AID 743194). Further: nearly all actives have a fitted effect of over 55% in size. The following applies: Potency: co-treated with 50 nM rosiglitazone. The essentials: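 Cytotoxicity counter screen in PPARg-bla HEK293H cells, same wells as reporter assay. Compounds plus 50 nM rosiglitazone (final) for 17 h at 37 C, then viability read by CellTiter-Glo luminescence.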

A short description of test [5]: qHTS assay for small molecule agonists of the antioxidant response element (ARE) signaling pathway (AID 743202; active means well fitted activation curve with a large enough effect in the signal ratio in the repeat runs, not every such curve was filed as active; the % refers to the signal ratio; further: potency means the concentration at half of the fitted maximal effect). The essentials: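 HepG2 ARE-bla reporter line, 2,000 cells/well; 5 h preincubation 37 C/5% CO2; compound (DMSO) 16 h 37 C; B/G FRET substrate 2 h RT; fluorescence intensity.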
Test [6] can be described thus: qHTS assay for small molecule agonists of the antioxidant response element (ARE) signaling pathway - cell viability counter screen (AID 743203; calls by dose curve; further: nearly all actives have a fitted effect of over 55% in size). The method in brief: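 Viability counter screen: CellTiter-Glo luminescence, read after 30 min at room temperature, in ARE-bla HepG2 wells. Compound exposure lasted 16 h at 37C/5% CO2, following a 5 h pre-incubation of the cells after plating.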

Test [7] is described as follows: qHTS assay for small molecule activators of the heat shock response signaling pathway - cell viability counter screen (AID 743209). Further: nearly all actives have a fitted effect of over 50% in size. The method in brief:
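Cytotoxicity counter screen run in the same wells as the heat-shock bla reporter assay: HeLa HSE-bla cells, 5 h compound exposure at 37 C, viability read by CellTiter-Glo luminescence.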

Test [8] can be described thus: qHTS assay to identify small molecule agonists of the peroxisome proliferator-activated receptor delta (PPARd) signaling pathway - cell viability counter screen (AID 743211). Further: nearly all actives have a fitted effect of over 55% in size. The method in brief:
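Read-out: CellTiter-Glo luminescence, 30 min RT, measured in the same wells as the beta-lactamase reporter. Cells: GeneBLAzer PPAR delta UAS-bla HEK293H, 3000 cells/well, compound exposure 17 h at 37C.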

Test [9] concerns the target Peroxisome proliferator-activated receptor delta (Homo sapiens) (UniProt Q03181). The test is described as follows: qHTS assay to identify small molecule agonists of the peroxisome proliferator-activated receptor delta (PPARd) signaling pathway (AID 743212; calls by dose curve). The method in brief:
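Read-out: beta-lactamase FRET fluorescence after 2 h room-temperature incubation with LiveBLAzer B/G substrate. Cells were HEK293H carrying a UAS-bla reporter for PPARd, treated at 37 C with DMSO-dissolved compounds.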

Test [10] addresses Vitamin D3 receptor (Homo sapiens) (UniProt P11473). The test is described as follows: qHTS assay to identify small molecule antagonists of the vitamin D receptor (VDR) signaling pathway (AID 743223; active means well fitted inhibition curve with a large enough effect in the signal ratio in the repeat runs, not every such curve was filed as active; the % refers to the signal ratio). The method in brief: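 Beta-lactamase reporter read-out: FRET substrate fluorescence after 2 h at room temperature, following 16 h exposure of VDR-bla cells to test compound plus 3 nM (final) 1alpha,25-dihydroxyvitamin D3 agonist at 37C.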

Test [11] in a line: qHTS assay to identify small molecule antagonists of the peroxisome proliferator-activated receptor delta (PPARd) signaling pathway - cell viability counter screen (AID 743213). Further: nearly all actives have a fitted effect of over 50% in size. The method in brief:
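PPARd-bla HEK293H cells (3000/well) got compound plus 300 nM L165041 agonist for 17 h at 37 C. Viability in the same wells came from CellTiter-Glo luminescence after 30 min at room temperature.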

The target in test [12] is Peroxisome proliferator-activated receptor delta (Homo sapiens) (UniProt Q03181). The test is described as follows: qHTS assay to identify small molecule antagonists of the peroxisome proliferator-activated receptor delta (PPARd) signaling pathway (AID 743215; active means well fitted inhibition curve with a large enough effect in the signal ratio in the repeat runs, not every such curve was filed as active; the % refers to the signal ratio;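 further: cells stimulated with agonist L165041 at 300 nM final during compound exposure; series mostly up to about 62 µM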). The essentials:
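Agonist L165041 (300 nM final) added with compound to PPARd-bla HEK293H UAS-bla reporter cells; 17 h incubation at 37 C. Read-out: LiveBLAzer FRET substrate, 2 h at room temperature, fluorescence intensity.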

The target of test [13] is Peroxisome proliferator-activated receptor gamma (Homo sapiens) (UniProt P37231). The experiment in a line: qHTS assay to identify small molecule antagonists of the peroxisome proliferator-activated receptor gamma (PPARg) signaling pathway (AID 743191; calls by dose curve; further: nearly all actives have a fitted effect of over 30% in size; further: potency means the concentration at half of the fitted maximal effect). The essentials: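 GeneBLAzer PPARg UAS-bla HEK293H cells, 5 h post-plating, exposed to compounds 17 h at 37C. LiveBLAzer B/G FRET substrate added for 1 h at room temperature; beta-lactamase reporter read by fluorescence intensity.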

Test [14] is described as follows: qHTS assay for small molecule activators of the heat shock response signaling pathway (AID 743210; active means well fitted activation curve with a large enough effect in the signal ratio in the repeat runs, with a control signal flat, not every such curve was filed as active; the % refers to the signal ratio; further: series mostly up to about 63 µM). The essentials: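 Beta-lactamase reporter read-out: FRET substrate fluorescence after 2.5 h at RT, following 5 h compound treatment at 37 C of HeLa cells carrying HSE-driven bla reporter; quantitative HTS format.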
Test [15] has as its target Bile acid receptor (Homo sapiens) (UniProt Q96RI1). The test is described as follows: qHTS assay to identify small molecule antagonists of the farnesoid-X-receptor (FXR) signaling pathway (AID 743217; active means well fitted inhibition curve with a large enough effect in the signal ratio in the repeat runs, not every such curve was filed as active; the % refers to the signal ratio). The essentials:
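Antagonist mode: chenodeoxycholic acid at 50 uM final stimulates a UAS-driven beta-lactamase reporter in HEK 293T FXR-bla cells during 16 h, 37C compound exposure. Read-out is FRET substrate fluorescence after 2 h at room temperature.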

Test [16] in a line: qHTS assay to identify small molecule agonists of the farnesoid-X-receptor (FXR) signaling pathway - cell viability counter screen (AID 743218). Further: nearly all actives have a fitted effect of over 45% in size. The method in brief: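 Viability counter screen in the same wells: CellTiter-Glo luminescence, 30 min room-temperature incubation, measured after the beta-lactamase read. Cells were GeneBLAzer FXR-UAS-bla HEK 293T, compound-treated 16 h at 37C.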

Test [17] has as its target Bile acid receptor (Homo sapiens) (UniProt Q96RI1). The test is described as follows: qHTS assay to identify small molecule agonists of the farnesoid-X-receptor (FXR) signaling pathway (AID 743220; active means well fitted activation curve with a large enough effect in the signal ratio in the repeat runs, not every such curve was filed as active; the % refers to the signal ratio). The essentials:
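FXR-UAS-bla HEK 293T cells carrying a UAS-driven beta-lactamase reporter were plated for 5 h at 37C/5% CO2, then exposed to DMSO-dissolved Tox21 10K compounds for 16 h at 37C. A LiveBLAzer B/G FRET substrate was loaded for 2 h at room temperature before fluorescence reading.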

For test [18], the target named is Vitamin D3 receptor (Homo sapiens) (UniProt P11473). The test is described as follows: qHTS assay to identify small molecule agonists of the vitamin D receptor (VDR) signaling pathway (AID 743222; calls by dose curve). The method in brief: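 Agonist mode, beta-lactamase reporter: fluorescence from LiveBLAzer B/G FRET substrate (2 h, room temperature) read after 16 h compound treatment at 37 C of VDR-bla cells, which were pre-incubated 4 h after seeding.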

A short description of test [19]: qHTS assay to identify small molecule antagonists of the farnesoid-X-receptor (FXR) signaling pathway - cell viability counter screen (AID 743221; active means well fitted cell-killing curve with a large enough effect in the repeat runs, not every such curve was filed as active; further: nearly all actives have a fitted effect of over 50% in size). The method in brief:
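HEK 293T FXR-bla cells, 5 h pre-incubation; compound + CDCA 50 uM final, 16 h, 37 C; beta-lactamase FRET read first, then CellTiter-Glo luminescence, 30 min RT.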

Inconclusive results are not listed. Active and inactive are the calls of the source. Unless noted, the call rests on the fitted dose curve; in most records, active means well fitted curve in the direction sought with a large enough effect in the repeat runs; inconclusive means weak or mixed curves; inactive means no such curve, though single readings can be large; an effect the other way counts as inactive or inconclusive.

Aryl hydrocarbon receptor (Homo sapiens), sequence (P35869 whole entry, looked up): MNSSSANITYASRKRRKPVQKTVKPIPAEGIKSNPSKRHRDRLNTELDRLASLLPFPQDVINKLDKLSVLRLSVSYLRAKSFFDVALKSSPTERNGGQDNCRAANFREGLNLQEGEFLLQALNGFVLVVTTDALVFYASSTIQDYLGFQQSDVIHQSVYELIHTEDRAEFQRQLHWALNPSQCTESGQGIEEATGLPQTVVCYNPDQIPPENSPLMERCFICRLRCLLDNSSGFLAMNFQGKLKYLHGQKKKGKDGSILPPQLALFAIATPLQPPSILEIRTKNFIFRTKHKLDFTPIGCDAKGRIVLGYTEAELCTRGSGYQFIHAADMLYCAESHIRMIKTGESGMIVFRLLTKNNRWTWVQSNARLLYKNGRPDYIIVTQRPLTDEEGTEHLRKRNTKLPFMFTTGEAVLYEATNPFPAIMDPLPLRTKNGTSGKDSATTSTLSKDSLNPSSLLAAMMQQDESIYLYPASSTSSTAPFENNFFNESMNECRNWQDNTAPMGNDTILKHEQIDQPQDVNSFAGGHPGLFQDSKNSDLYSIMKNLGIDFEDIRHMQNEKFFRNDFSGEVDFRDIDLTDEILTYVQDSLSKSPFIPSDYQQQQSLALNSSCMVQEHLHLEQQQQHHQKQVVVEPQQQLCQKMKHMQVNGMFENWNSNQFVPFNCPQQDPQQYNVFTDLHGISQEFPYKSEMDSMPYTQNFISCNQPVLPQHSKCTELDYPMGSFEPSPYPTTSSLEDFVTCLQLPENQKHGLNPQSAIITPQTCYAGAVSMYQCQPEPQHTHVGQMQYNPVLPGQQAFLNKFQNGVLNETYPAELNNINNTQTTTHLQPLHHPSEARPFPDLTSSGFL
Bile acid receptor (Homo sapiens), sequence (Q96RI1 whole entry, looked up): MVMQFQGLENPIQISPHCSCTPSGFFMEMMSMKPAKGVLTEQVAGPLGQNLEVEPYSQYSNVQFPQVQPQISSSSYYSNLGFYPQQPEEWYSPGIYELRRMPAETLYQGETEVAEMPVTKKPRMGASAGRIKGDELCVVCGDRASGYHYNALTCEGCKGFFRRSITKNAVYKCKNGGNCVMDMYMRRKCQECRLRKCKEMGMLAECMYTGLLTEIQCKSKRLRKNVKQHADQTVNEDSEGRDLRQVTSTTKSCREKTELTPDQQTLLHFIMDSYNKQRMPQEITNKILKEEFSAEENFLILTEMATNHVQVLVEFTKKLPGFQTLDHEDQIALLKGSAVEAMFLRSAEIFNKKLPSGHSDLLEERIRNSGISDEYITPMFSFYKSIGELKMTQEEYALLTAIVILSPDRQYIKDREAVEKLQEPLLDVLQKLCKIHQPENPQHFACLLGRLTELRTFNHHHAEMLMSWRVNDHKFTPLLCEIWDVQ
Peroxisome proliferator-activated receptor gamma (Homo sapiens), sequence (P37231 whole entry, looked up): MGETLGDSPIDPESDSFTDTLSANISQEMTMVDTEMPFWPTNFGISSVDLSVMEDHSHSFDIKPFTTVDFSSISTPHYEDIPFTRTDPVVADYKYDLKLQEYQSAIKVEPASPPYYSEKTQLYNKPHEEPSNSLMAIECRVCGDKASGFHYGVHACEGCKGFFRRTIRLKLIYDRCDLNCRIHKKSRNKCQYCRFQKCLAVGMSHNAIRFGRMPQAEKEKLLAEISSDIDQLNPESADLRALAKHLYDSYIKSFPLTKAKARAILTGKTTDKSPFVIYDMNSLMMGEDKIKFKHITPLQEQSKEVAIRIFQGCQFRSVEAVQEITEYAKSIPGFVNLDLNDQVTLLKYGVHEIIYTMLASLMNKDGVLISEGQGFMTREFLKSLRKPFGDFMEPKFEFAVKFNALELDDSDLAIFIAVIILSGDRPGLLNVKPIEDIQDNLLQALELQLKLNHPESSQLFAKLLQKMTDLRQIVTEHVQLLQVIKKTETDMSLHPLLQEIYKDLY
Vitamin D3 receptor (Homo sapiens), sequence (P11473 whole entry, looked up): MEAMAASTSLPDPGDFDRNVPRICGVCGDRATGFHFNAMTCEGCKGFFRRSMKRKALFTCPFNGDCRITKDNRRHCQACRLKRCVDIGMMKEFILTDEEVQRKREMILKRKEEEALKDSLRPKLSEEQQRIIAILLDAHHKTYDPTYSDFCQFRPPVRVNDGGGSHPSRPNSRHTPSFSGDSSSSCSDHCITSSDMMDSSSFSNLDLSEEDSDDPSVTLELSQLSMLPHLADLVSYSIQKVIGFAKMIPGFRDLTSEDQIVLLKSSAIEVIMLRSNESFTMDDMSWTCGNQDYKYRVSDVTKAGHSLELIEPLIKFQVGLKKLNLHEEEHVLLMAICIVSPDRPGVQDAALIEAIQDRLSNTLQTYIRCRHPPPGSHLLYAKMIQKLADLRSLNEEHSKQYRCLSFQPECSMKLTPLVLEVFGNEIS
Peroxisome proliferator-activated receptor delta (Homo sapiens), sequence (Q03181 whole entry, looked up): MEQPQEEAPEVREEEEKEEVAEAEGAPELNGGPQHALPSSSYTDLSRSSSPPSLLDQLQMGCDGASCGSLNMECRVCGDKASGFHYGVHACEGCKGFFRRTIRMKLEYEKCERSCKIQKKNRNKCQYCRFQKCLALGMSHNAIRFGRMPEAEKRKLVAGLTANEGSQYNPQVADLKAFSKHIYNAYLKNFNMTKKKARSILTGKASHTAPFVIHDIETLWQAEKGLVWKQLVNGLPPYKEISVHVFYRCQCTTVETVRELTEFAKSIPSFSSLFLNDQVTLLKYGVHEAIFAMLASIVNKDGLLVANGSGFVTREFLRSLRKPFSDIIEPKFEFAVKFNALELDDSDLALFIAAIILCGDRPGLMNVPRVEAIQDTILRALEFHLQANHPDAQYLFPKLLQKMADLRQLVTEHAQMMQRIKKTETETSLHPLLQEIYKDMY

Consider `Nc1ccc(N=Nc2ccc(-c3ccc(N=Nc4c(S(=O)(=O)O)cc5cc(S(=O)(=O)O)c(N=Nc6ccccc6)c(O)c5c4N)cc3)cc2)c(N)c1`, for which the figures for the Potency in test [1], in test [2] and in test [3] were 31.3 µM (active), 5.56 µM (active) and 39.4 µM (active), respectively. Moreover, the Potency result in [4], in [5], in test [6], in [7] and in test [8] was “inactive” throughout. Further, the compound was classed as inactive in test [9] and in test [10].
For `O=C(NC(=O)c1c(F)cccc1F)Nc1cc(Cl)c(Oc2ncc(C(F)(F)F)cc2Cl)c(Cl)c1`, the Potency result in test [1], in test [2], in test [3], in [4], in [11] and in test [12] was “inactive” in each case.
As for `CC1(C)CCC(Cc2ccc(Cl)cc2)C1(O)Cn1cncn1` (stereo not drawn), the Potency entry in test [1], in test [2], in test [3], in [8], in test [11] and in test [15] was “inactive” throughout. Moreover, the Potency result in test [16] was “inactive”. For the same compound, the Potency in test [13] is 49 µM (active). The compound was called inactive in [14], in [9], in test [17], in [18] and in [10].
For `O=NN1CCNCC1`, the Potency result in [1], in test [2], in [3], in test [13], in [4] and in [5] was “inactive” each time. Also, the Potency result in test [6], in test [8], in test [11] and in [19] was “inactive” throughout. Also, the outcome in test [9], in test [18] and in [10] was inactive.
Take `S=C=NCc1ccccc1`: the Potency result in test [1], in test [2], in test [3], in test [8], in test [11] and in [16] was “inactive” each time. Also, the Potency entry in [19] was “inactive”. Besides, the Potency in [5] is 24.6 µM (active). For the same compound, the compound was called inactive in test [9], in test [18] and in [10].
As to `COP(=O)(OC)O/C(=C/Cl)c1cc(Cl)c(Cl)cc1Cl`, the Potency result in [1], in test [2], in test [3], in [6], in test [7] and in test [11] was “inactive” in each case. Besides, the Potency entry in test [15] and in test [19] was “inactive” in each case. The Potency in [5] was 5.75 µM (active). Also, the compound was classed as inactive in test [14], in test [9] and in [17].
For the compound `ClP(Cl)(Cl)(Cl)Cl`, the Potency result in test [1], in test [2], in test [3], in test [13], in [4] and in [5] was “inactive” each time. Also, the Potency entry in [6], in [7], in test [8], in [11], in [12] and in test [15] was “inactive” throughout. In addition, the Potency result in test [16] was “inactive”. In addition, the outcome in test [14], in test [9], in [17], in [18] and in test [10] was inactive.
Regarding `C=CC[C@]1(O)CC[C@H]2[C@@H]3CCC4=CC(=O)CCC4=C3C=C[C@@]21C`, the Potency entry in test [1], in [3], in test [6], in [8], in test [11] and in test [16] was “inactive” in each case. For the same compound, the Potency result in test [19] was “inactive”. The Potency in test [2] was 5.96 µM (active). Further, the call in [14] was inactive.
Turning to `O=S1(=O)OC(c2cc(Br)c(O)c(Br)c2)(c2cc(Br)c(O)c(Br)c2)c2ccccc21`, the Potency was 25 µM (active) in test [1] and 28.1 µM (active) in test [3]. In addition, the Potency entry in test [2], in test [13], in test [5], in test [12] and in [15] was “inactive” in each case. The outcome in test [14], in test [9], in test [17] and in [18] was inactive.
With `O=C(O)CC(Cl)C(=O)O` (stereo not drawn), the Potency result in test [1], in [2], in test [3], in test [4], in test [7] and in test [8] was “inactive” each time. Also, the Potency result in [11], in test [12], in [15], in [16] and in test [19] was “inactive” each time. In addition, the Potency in [5] is 2.76 µM (active). Also, the compound was classed as inactive in [14], in [9] and in [17].
